Experimental data as given in the supplement of paper PMC10849652.
Of roughly 7,900 targets only a part is listed; those with a hit were picked by preference. About 0.6% of all pairs of compound and target were hits.

Legend:
Test in all cases: log2 fold change, soluble protein after heating vs DMSO (PISA); higher = thermal stabilisation; K562 cells, 10 uM, 30 min; active = over 0.2 and 3.5 SD of the protein, either way, in both replicates (recomputed)
[1] = compound: COC1=CC=C(C=C1)CN2C=CC3=C2C=C(C=C3)C(=O)NO
Outline: (§1)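 Soluble protein was defined as the supernatant after 21,000xg for 90 min. It came from K562 cells at 2×10^6 cells/mL given 10 μM compound for 30 min, heated in aliquots for 3 min across 48°C-58°C, pooled, and extracted in PBS with 0.5% NP-40 at 4°C, and was quantified by TMTpro 16plex LC-MS/MS with equalised channel sums. Thermal stability against control samples, from duplicates, is reported as log2 fold change.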

[2] = compound: CON(C)C(=O)N1N=C(c2cc(F)ccc2F)S[C@@]1(CCCN)c1ccccc1 [filanesib]
Outline: as §1

[3] = compound: CO[C@H]1C[C@@H]2CC[C@@H](C)[C@@](O)(O2)C(=O)C(=O)N2CCCC[C@H]2C(=O)O[C@H]([C@H](C)C[C@@H]2CC[C@H](n3cnnn3)[C@H](OC)C2)CC(=O)[C@H](C)/C=C(\C)[C@@H](O)[C@@H](OC)C(=O)[C@H](C)C[C@H](C)/C=C/C=C/C=C/1C [zotarolimus]
Outline: as §1

[4] = compound: COc1cc(C(=O)O)ccc1NC(=O)[C@@H]1N[C@@H](CC(C)(C)C)[C@](C#N)(c2ccc(Cl)cc2F)[C@H]1c1cccc(Cl)c1F [idasanutlin]
Outline: as §1

[5] = compound: COc1cc(Nc2ncc3c(n2)-c2ccc(Cl)cc2C(c2c(F)cccc2OC)=NC3)ccc1C(=O)O [alisertib]
Outline: as §1

[6] = compound: COc1cc2nc(-c3cc(F)ccc3O)nc(N[C@@H]3CNC[C@H]3C(C)(C)O)c2cc1OC
Outline: as §1

[7] = compound: COc1cc2ncnc(Nc3ccc(F)c(Cl)c3)c2cc1OCCCN1CCOCC1 [gefitinib]
Outline: as §1

[8] = compound: COc1cccc2cc(-c3nc([C@H]4CC[C@H](C(=O)O)CC4)n4ncnc(N)c34)[nH]c12
Outline: as §1

[9] = compound: CS(=O)(=O)CCNCc1ccc(-c2ccc3ncnc(Nc4ccc(OCc5cccc(F)c5)c(Cl)c4)c3c2)o1 [lapatinib]
Outline: as §1

[10] = compound: CS(=O)(=O)N1CCN(Cc2cc3nc(-c4cccc5[nH]ncc45)nc(N4CCOCC4)c3s2)CC1 [pictilisib]
Outline: as §1

[11] = compound: CS(=O)(=O)c1ccc(-c2cnc(N)c(C(=O)Nc3ccccc3)n2)cc1
Outline: as §1

[12] = compound: C[C@@H](Oc1cc(-c2cnn(C3CCNCC3)c2)cnc1N)c1c(Cl)ccc(F)c1Cl [crizotinib]
Outline: as §1

[13] = compound: C[C@@H]1COCCN1C2=NC(=NC(=C2)C3(CC3)S(=O)(=O)C)C4=C5C=CNC5=CC=C4
Outline: as §1

[14] = compound: C[C@H](C1=CC=C(C=C1)C(=O)NC2=C3C=CNC3=NC=C2)N
Outline: as §1

[15] = compound: C[C@H](Nc1ncnc2nc[nH]c12)c1cc2cccc(Cl)c2c(=O)n1-c1ccccc1 [duvelisib]
Outline: as §1

[16] = compound: Cc1cc(Nc2cc(CN3CCOCC3)c3nc(C)c(Cc4ccc(Cl)cc4F)n3n2)n[nH]1 [gandotinib]
Outline: as §1

[17] = compound: Cc1cc(Nc2cc(N3CCN(C)CC3)nc(Sc3ccc(NC(=O)C4CC4)cc3)n2)n[nH]1 [tozasertib]
Outline: as §1

[18] = compound: Cc1cc(SCc2sc(-c3ccc(C(F)(F)F)cc3)nc2C)ccc1OCC(=O)O
Outline: as §1

[19] = compound: Cc1ccc(-n2nc(C(C)(C)C)cc2NC(=O)Nc2ccc(OCCN3CCOCC3)c3ccccc23)cc1 [doramapimod]
Outline: as §1

[20] = compound: Cc1ccc(C(=O)N(CCCN)[C@@H](c2nc3cc(Cl)ccc3c(=O)n2Cc2ccccc2)C(C)C)cc1 [ispinesib]
Outline: as §1

Measured: log2 fold change

CKS1B (UniProt P61024)
Chain of UniProt P61024 (P61024 whole entry, looked up): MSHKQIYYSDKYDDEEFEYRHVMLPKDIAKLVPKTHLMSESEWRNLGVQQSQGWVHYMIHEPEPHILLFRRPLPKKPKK
inactive: [1] -0.045 | [2] 0.047 | [3] 0.013 | [4] -0.011 | [5] -0.012 | [6] -0.048 | [7] -0.008 | [8] 0.031 | [9] 0.004 | [10] -0.007 | [11] -0.013 | [12] 0.063 | [13] 0.06 | [14] -0.051 | [15] 0.022 | [16] 0 | [17] 0.02 | [18] -0.093 | [19] -0.026 | [20] 0.224

COX5B (UniProt P10606)
Chain of UniProt P10606 (P10606 whole entry, looked up): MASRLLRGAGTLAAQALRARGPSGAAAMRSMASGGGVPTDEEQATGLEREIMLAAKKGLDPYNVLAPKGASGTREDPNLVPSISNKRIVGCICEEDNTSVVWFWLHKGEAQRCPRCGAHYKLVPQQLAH
inactive: [1] 0.012 | [2] 0.212 | [3] 0.094 | [4] 0.019 | [5] -0.103 | [6] 0.004 | [7] 0.011 | [8] 0.015 | [9] -0.038 | [10] -0.04 | [11] -0.07 | [12] 0.186 | [13] 0.081 | [14] -0.169 | [15] 0.124 | [16] 0.218 | [17] 0.077 | [18] -0.001 | [19] 0.022 | [20] 0.265

CNOT7 (UniProt Q9UIV1)
Chain of UniProt Q9UIV1 (Q9UIV1 whole entry, looked up): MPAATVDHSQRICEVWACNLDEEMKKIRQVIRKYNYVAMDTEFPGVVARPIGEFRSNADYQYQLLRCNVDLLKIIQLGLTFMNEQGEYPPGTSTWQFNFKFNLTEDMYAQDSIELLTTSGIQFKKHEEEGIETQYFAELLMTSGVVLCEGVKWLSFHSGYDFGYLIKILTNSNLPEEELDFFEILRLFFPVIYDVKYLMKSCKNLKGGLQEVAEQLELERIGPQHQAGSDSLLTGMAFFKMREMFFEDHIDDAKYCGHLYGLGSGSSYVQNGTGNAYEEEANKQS
inactive: [1] -0.032 | [2] 0.012 | [3] 0.018 | [4] -0.008 | [5] -0.011 | [6] 0.233 | [7] 0.134 | [8] -0.067 | [9] -0.036 | [10] 0.001 | [11] -0.052 | [12] -0.097 | [13] 0.043 | [14] 0.219 | [15] 0.069 | [16] -0.003 | [17] -0.007 | [18] 0.022 | [19] 0.07 | [20] -0.072

COASY isoform 2 (UniProt Q13057)
Chain of UniProt Q13057 (Q13057 whole entry, looked up): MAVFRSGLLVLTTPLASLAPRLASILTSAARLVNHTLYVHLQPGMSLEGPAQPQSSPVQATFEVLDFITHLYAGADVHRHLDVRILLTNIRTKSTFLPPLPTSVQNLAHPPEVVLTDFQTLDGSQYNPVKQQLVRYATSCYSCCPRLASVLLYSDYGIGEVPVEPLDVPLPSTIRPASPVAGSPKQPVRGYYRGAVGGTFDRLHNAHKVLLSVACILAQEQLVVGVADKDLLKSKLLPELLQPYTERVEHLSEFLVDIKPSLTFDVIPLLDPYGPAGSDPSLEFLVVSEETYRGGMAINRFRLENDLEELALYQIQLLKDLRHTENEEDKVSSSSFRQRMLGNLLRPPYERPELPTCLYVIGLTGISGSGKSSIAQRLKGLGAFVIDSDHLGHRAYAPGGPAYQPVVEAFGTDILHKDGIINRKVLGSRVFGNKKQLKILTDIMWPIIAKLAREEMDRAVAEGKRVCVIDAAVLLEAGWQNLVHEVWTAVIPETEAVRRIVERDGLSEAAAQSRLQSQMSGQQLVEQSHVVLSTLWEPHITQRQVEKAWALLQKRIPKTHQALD
inactive: [1] 0.034 | [2] -0.061 | [3] 0.024 | [4] -0.071 | [5] -0.038 | [6] 0.01 | [7] -0.038 | [8] 0.045 | [9] 0.043 | [10] 0.028 | [11] -0.052 | [12] -0.071 | [13] 0.133 | [14] -0.09 | [15] 0.058 | [16] -0.058 | [17] -0.031 | [18] 0.045 | [19] -0.063 | [20] -0.057

C19orf53 (UniProt Q9UNZ5)
inactive: [1] -0.225 | [2] 0.375 | [3] 0.042 | [4] 0.209 | [5] -0.086 | [6] -0.067 | [7] -0.045 | [8] -0.167 | [9] 0.184 | [10] -0.073 | [11] -0.125 | [12] 0.092 | [13] -0.553 | [14] 0.404 | [15] -0.15 | [16] 0.316 | [17] 0.022 | [18] 0.03 | [19] 0.174 | [20] -0.13

CKB (UniProt P12277)
Chain of UniProt P12277 (P12277 whole entry, looked up): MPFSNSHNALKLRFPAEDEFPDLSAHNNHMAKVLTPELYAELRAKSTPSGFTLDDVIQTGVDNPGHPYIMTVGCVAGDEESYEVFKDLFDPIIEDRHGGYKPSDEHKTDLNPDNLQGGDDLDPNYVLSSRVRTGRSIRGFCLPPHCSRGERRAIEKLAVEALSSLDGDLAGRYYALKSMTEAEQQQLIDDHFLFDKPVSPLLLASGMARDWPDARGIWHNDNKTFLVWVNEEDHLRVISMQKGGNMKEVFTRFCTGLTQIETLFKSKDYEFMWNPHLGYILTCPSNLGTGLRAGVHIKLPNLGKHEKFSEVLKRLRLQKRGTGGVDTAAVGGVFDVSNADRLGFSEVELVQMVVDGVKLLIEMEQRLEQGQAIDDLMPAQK
inactive: [1] -0.031 | [2] -0.097 | [3] 0.061 | [4] -0.047 | [5] -0.093 | [6] -0.007 | [7] 0.002 | [8] 0.01 | [9] 0.016 | [10] 0.022 | [11] 0.059 | [12] -0.174 | [13] 0.077 | [14] 0.053 | [15] 0.031 | [16] -0.109 | [17] -0.058 | [18] 0.021 | [19] -0.009 | [20] -0.022

C4A (UniProt P0C0L4)
Chain of UniProt P0C0L4 (P0C0L4 whole entry, looked up): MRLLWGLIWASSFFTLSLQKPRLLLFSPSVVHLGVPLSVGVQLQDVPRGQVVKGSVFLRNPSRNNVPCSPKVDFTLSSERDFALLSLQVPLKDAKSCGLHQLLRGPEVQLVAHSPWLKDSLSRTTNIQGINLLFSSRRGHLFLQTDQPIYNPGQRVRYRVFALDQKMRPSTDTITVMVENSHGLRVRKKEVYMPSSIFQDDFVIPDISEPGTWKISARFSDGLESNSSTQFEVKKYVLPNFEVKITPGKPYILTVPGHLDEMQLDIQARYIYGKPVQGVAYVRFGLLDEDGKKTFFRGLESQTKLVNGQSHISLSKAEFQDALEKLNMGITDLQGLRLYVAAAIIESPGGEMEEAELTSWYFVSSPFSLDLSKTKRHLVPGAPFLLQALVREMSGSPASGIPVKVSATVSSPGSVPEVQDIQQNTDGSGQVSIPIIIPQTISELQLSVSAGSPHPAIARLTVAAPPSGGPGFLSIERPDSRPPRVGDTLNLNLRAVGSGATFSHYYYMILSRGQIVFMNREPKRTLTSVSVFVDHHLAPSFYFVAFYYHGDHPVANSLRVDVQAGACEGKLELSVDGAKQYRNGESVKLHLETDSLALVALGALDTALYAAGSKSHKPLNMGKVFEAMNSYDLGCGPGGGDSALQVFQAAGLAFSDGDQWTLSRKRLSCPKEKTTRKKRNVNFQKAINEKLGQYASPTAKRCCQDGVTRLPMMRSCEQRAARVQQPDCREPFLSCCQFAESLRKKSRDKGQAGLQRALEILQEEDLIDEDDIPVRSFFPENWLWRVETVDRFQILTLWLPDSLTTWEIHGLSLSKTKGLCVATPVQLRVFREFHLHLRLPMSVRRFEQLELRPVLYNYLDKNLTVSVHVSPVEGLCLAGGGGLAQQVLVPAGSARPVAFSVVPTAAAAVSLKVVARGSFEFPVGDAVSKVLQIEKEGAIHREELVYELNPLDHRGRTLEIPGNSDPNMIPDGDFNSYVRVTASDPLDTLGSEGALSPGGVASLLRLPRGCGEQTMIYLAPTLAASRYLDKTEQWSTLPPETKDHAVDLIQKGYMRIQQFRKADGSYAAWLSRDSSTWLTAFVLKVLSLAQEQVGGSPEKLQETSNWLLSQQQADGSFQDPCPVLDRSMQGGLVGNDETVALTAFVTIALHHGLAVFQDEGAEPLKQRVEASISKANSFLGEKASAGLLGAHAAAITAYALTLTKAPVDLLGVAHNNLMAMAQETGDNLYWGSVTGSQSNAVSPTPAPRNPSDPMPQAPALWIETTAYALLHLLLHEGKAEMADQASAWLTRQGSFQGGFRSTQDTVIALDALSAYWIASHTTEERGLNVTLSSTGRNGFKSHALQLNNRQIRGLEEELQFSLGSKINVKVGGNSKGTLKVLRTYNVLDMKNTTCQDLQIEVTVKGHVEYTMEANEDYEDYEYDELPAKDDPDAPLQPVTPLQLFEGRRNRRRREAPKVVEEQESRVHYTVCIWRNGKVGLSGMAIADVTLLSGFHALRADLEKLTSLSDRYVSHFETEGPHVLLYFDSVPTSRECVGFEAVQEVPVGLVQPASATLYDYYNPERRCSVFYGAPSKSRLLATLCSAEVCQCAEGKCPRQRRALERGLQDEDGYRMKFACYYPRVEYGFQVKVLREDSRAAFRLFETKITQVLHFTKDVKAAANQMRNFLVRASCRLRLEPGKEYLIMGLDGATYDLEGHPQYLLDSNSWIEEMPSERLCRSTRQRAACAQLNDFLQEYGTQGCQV
inactive: [1] 0.042 | [2] 0.014 | [4] 0.068 | [5] -0.005 | [6] 0.001 | [7] -0.198 | [8] 0.175 | [9] -0.078 | [10] -0.291 | [11] -0.096 | [12] 0.065 | [13] 0.088 | [14] 0.056 | [15] 0.026 | [16] -0.375 | [17] -0.056 | [18] 0.008 | [19] -0.153 | [20] -0.155
active: [3] -0.615

CCNH (UniProt P51946)
Chain of UniProt P51946 (P51946 whole entry, looked up): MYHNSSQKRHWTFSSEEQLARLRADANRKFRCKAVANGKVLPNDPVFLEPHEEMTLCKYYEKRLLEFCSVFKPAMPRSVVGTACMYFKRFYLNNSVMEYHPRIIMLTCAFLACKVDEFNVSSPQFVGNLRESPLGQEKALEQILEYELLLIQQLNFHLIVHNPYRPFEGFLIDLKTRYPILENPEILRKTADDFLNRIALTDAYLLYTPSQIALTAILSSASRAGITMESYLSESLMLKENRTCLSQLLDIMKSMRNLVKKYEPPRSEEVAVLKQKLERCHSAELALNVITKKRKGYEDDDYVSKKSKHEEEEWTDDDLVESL
inactive: [1] 0.043 | [2] 0.005 | [3] -0.044 | [4] 0.018 | [5] -0.011 | [6] 0.026 | [7] -0.03 | [8] -0.002 | [9] 0.023 | [10] 0.007 | [11] -0.033 | [12] 0.033 | [13] 0.048 | [14] -0.031 | [15] 0.037 | [16] 0.013 | [17] 0.046 | [18] -0.01 | [19] -0.086 | [20] 0.098
